A short description of assay [1]: P. berghei load reduction in hepatocytes – cell-based, HepG2, luciferase luminescence, HepG2 viability, primary screen (AID 624349; in the data active means parasite load remaining mostly below about 12%, no sharp cut-off; inactive means mostly above about 10%;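 further: 100% = mean of DMSO negative control wells on the same plate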). The settings on record: P. berghei liver stage in HepG2, luciferase luminescence, concentration not given here; parasite load remaining: stronger effect = lower value; viability: measured here: HepG2 viability without parasites.
The nature of assay [2]: signal quenchers or enhancers, Cy5 substrate/SSB – biochemical, NIH Clinical Collection, E. coli SSB, artefact control for HCV NS3 helicase inhibitor project (AID 743268; call rule not given here). The note with it: Cy5-oligo bound E. coli SSB, fluorescence interference.
The subject of assay [3] is Hepatitis C virus NS3 helicase. Put plainly: blockers of NS3h binding to DNA – biochemical, fluorescence polarization, NIH Clinical Collection, primary screen (AID 743270; call rule not given here). The settings on record: NS3 helicase binding to Cy5-dT15 DNA, stronger effect = higher value, concentration not given here. (In general: In fluorescence polarisation assays a small probe gives low polarisation when free and higher when bound to something large.)

Assay [4] concerns the target Single-stranded DNA-binding protein (Escherichia coli (strain K12)) (UniProt P0AGE0). Put plainly: SSB-ssDNA binding inhibitors – biochemical, fluorescence polarization, NIH Clinical Collection, counter-screen for HCV NS3 helicase inhibitor project (AID 743271; in the data active means inhibition above about 28%). The settings on record: E. coli SSB-DNA binding, stronger effect = higher value, concentration not given here.
The nature of assay [5]: compounds distorting NS3 helicase fluorescence signal – biochemical, NIH Clinical Collection, artefact control for HCV NS3 helicase inhibitor project (AID 743272; call rule not given here;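 further: HCV NS3 helicase with a Cy5 labelled single stranded DNA probe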). The note with it: fluorescence interference counterscreen, HCV NS3 helicase assay; stronger effect = lower value.
Assay [6] can be described thus: modulation of C. elegans fzo-1 (AID 1259413; call rule not given here;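 further: fzo-1 mutant C. elegans worms in liquid wells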). The note with it: C. elegans fzo-1 modulator screen, mean read-out; stronger effect = higher value.
Assay [7] is described as follows: viability loss with induced miR-34 in A549 – imaging, A549 dox-inducible miR-34, nuclei and caspase counts, primary screen (AID 1347080;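 active means compounds whose cell count with miR-34 switched on is under 0.7 times the count with it off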). The note with it: A549 miR-34 inducible, Hoechst nuclei count, 48 h.
A short description of assay [8]: MELAS cybrid and Rieske KO viability enhancers – cell-based, MELAS cybrids, Rieske KO mouse fibroblasts, CellTiter-Glo, primary screen (AID 1508586;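 active means mean z-score across replicates of 1.96 or higher in either the MELAS or the Rieske mutant cell line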;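 further: z relative to plate mean and SD of compound and empty wells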). The settings on record: low glucose.
A short description of assay [9]: galactose survival enhancers in mitochondrial complex I cybrids – cell-based, galactose medium, ATP luminescence, primary screen (AID 1645843;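 active means z-score of at least 1.8 in each of two replicates, scored against plate mean and spread of sample wells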;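 further: positive z means more ATP and so rescue of galactose-driven cybrid death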). The settings on record: complex I mutant cybrid cells, 72 h, stronger effect = higher value.
For the next assay, the system named is F380Y. Put plainly: BK channel mutant inhibitors and activators – cell-based, U2OS BacMam, thallium flux, beta subunits, selectivity assay, profiling panel (AID 1259406).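 Further: initial slope of Thallos dye fluorescence rise after thallium is added; log ratio against the mean of 0.3% DMSO vehicle wells on the same plate.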 The note with it: U2OS BacMam BK variants, at 30 µM.
Another assay concerns F380Y/beta1. Described as above. The settings on record: U2OS BacMam BK variants, at 30 µM.
For another assay, the system named is F380Y/beta2Delta. The assay is described as above. The settings on record: U2OS BacMam BK variants, at 30 µM.
The test system of a further assay is F380Y/beta4. The description is as above. The settings on record: U2OS BacMam BK variants, at 30 µM.
In assay [10] the target is Calcium-activated potassium channel subunit alpha-1 (Homo sapiens) + Leucine-rich repeat-containing protein 26 (Homo sapiens) (UniProt Q12791+Q2I0M4). The description is as above. The settings on record: U2OS BacMam BK variants, F380Y/Slo1WT/gamma1, at 30 µM.
The test system of a further assay is R275C. The assay is described as above. The note with it: U2OS BacMam BK variants, at 30 µM.
For the next assay, the system named is R275C/beta1. The description is as above. The settings on record: U2OS BacMam BK variants, at 30 µM.
The test system of a further assay is R275C/beta2Delta. Described as above. The settings on record: U2OS BacMam BK variants, at 30 µM.
The next assay relates to R275C/beta4. Described as above. The note with it: U2OS BacMam BK variants, at 30 µM.
A further assay relates to R275C/Slo1WT/beta2. The description is as above. The settings on record: U2OS BacMam BK variants, at 30 µM.
The test system of assay [11] is Neuropilin-2 / VEGF-C interaction (human). In words: small molecules blocking Neuropilin-2/VEGF-C interaction – biochemical, microplate binding format, z-score (AID 743281; call rule not given here). The note with it: microplate NRP2/VEGF-C binding assay; stronger effect = lower value.
The mark [12] stands for this setting: stronger effect = lower value, cell number ratio, induced over uninduced.
Where [13] appears, read: measured here: relative caspase fold change +Dox/-Dox.
The mark [14] stands for this setting: measured here: total cells with miR-34 induction, stronger effect = lower value.
Setting [15] is: measured here: total cells without miR-34 induction.
Where [16] appears, read: MELAS cybrid survival, CellTiter-Glo 48 h, stronger effect = higher value.
[17] abbreviates: Rieske KO mouse fibroblast survival, CellTiter-Glo 72 h.

Several values for one entry are separate records, joined by “and”; a condition that tells them apart may be missing. Identical values can stand only once. Activity calls are given as the source filed them.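 How the source made its calls, unless noted: active means thallium flux through the channel raised or lowered by more than 3 SD from vehicle-only wells, actives on both sides; inactive means the rest.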

Sequence of Calcium-activated potassium channel subunit alpha-1 (Homo sapiens) + Leucine-rich repeat-containing protein 26 (Homo sapiens) (Q2I0M4 whole entry, looked up, one chain of several): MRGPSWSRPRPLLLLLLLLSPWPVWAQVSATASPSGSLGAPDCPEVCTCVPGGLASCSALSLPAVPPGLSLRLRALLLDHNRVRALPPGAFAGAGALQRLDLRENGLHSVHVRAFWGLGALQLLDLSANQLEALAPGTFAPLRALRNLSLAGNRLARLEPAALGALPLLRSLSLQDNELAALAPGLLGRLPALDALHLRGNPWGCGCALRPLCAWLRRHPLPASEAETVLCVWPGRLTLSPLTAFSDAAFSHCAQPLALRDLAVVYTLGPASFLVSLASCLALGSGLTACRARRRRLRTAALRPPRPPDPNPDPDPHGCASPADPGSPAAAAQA

For the molecule `COc1cc(C)c(/C=C/C(C)=C/C=C/C(C)=C/C(=O)O)c(C)c1C`, the parasite load remaining in [1] is 45.7% (inactive). The viability (usually a read-out of living cells in per cent, often relative to untreated cells) in assay [1] is 100%. For the same molecule, the fluorescence ratio in [2] is 1.04 (inactive); in assay [5], 1 (inactive). The inhibition (as a rule, the change of the read-out against control, counted positive when it falls) in assay [3] is 4.09% (inactive); in assay [4] it was 4.1% (inactive). Also, the mean signal in assay [6] is 260 (inactive). Further, the results for the fold change in assay [7] (setting [12]) and in [7] (setting [13]) were 0.995 (inactive) and 2.52, respectively. For the same molecule, the cell count in assay [7] (setting [14]) and in assay [7] (setting [15]) was 10300 each time. Moreover, the z-score is 0.713 (inactive) in assay [8] (setting [16]), 1.44 in [8] (setting [17]) and -0.775 (inactive) in assay [9]. Further, the log fold change Tl+ flux was -0.0381 (inactive) in the assay on F380Y; 0.176 (active) in the assay with F380Y/beta1; 0.35 (active) in the assay with F380Y/beta2Delta; 0.0442 (inactive) in the assay on F380Y/beta4; 0.229 (active) in assay [10]; -0.0134 (inactive) with R275C. The log fold change Tl+ flux was 0.389 (active) in the assay on R275C/beta1, 0.261 (active) with R275C/beta2Delta, 0.228 (active) in the assay with R275C/beta4 and -0.0131 (inactive) in the assay with R275C/Slo1WT/beta2.
On to `O=c1ncc(F)c[nH]1`, for which the parasite load remaining in assay [1] is 102% (inactive). Besides, in [1], the viability was determined as 68.9%. Also, the fluorescence ratio in assay [2] was 1.06 (inactive); in assay [5], 1.05 (inactive). For the same molecule, the values for the inhibition in assay [3] and in [4] were 0.4% (inactive) and -3.95% (inactive), respectively. Besides, the z-score in assay [11] is -0.183 (inactive); in assay [9] it was 0.75 (inactive). Besides, in assay [6], the mean signal is 283 (inactive). The fold change is 0.892 (inactive) in assay [7] (setting [12]) and 1.42 in [7] (setting [13]). The cell count in assay [7] (setting [14]) turned out to be 9920; in assay [7] (setting [15]) it was 11100. Moreover, the log fold change Tl+ flux with F380Y was -0.0112 (inactive); with F380Y/beta1, 0.016 (inactive); in the assay on F380Y/beta2Delta, 0.0227 (inactive); with F380Y/beta4, -0.00465 (inactive); in assay [10] it was 0.0169 (inactive); with R275C, -0.0477 (inactive). Also, the log fold change Tl+ flux with R275C/beta1 was 0.0224 (inactive); in the assay with R275C/beta2Delta it was -0.0499 (inactive); in the assay with R275C/beta4 it was 0.00687 (inactive); with R275C/Slo1WT/beta2, -0.000391 (inactive).
In the case of `Cc1onc(-c2ccccc2)c1C(=O)NC1C(=O)N2C1SC(C)(C)C2C(=O)O` (stereo unspecified), the parasite load remaining in assay [1] was 62.5% (inactive). Also, in assay [1], the viability is 137%. In addition, the fluorescence ratio in [2] is 1.01 (inactive); in assay [5], 1 (inactive). In addition, the inhibition in [3] is -1.36% (inactive); in [4], 2.57% (inactive). Moreover, the mean signal in assay [6] is 250 (inactive). Also, the fold change in assay [7] (setting [12]) was 0.977 (inactive) and 0.865 (inactive); in [7] (setting [13]), 2.75 and 0.316. Further, the cell count in assay [7] (setting [14]) is 10800 and 8670; in assay [7] (setting [15]), 11000 and 10000. Also, the z-score in [8] (setting [16]) was 1.06 (inactive); in assay [8] (setting [17]), 0.0389; in [9], 0.33 (inactive) and 0.12 (inactive). Besides, the log fold change Tl+ flux is -0.000886 (inactive) in the assay with F380Y; -0.0194 (inactive) in the assay with F380Y/beta1; -0.0125 (inactive) in the assay on F380Y/beta2Delta; -0.0665 (inactive) in the assay on F380Y/beta4; 0.0114 (inactive) in [10]; 0.00519 (inactive) in the assay on R275C. Besides, the log fold change Tl+ flux in the assay on R275C/beta1 was 0.0152 (inactive); in the assay on R275C/beta2Delta it was 0.00981 (inactive); in the assay with R275C/beta4, -0.0329 (inactive); with R275C/Slo1WT/beta2 it was -0.0606 (inactive).

(Values after PubChem BioAssay.)
